TIM10 inh – TIM10 yeast growth inhibition. S. cerevisiae TIM10 strain growth, BacTiter-Glo luminescence, 24 h. actives 1.4% (n = 330,000). inhibition, % at 10 µM;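 active = inhibition of 40% or more at the single tested concentration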;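 also: wild-type TIM10 isogenic control strain grown at permissive 25 °C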
NLRP3 yeast inh – inhibitors of NALP3 inflammasome in yeast | Yeast reconstituted NLRP3/ASC/caspase-1, beta-gal luminescence, 24 h | inhibition, % at 10 µM | actives 0.39% (n = 330,000);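 active = inhibition of 50% or more; inactive = inhibition below 50%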
tim23-1 inh – growth inhibitors of tim23-1 mutant yeast | S. cerevisiae tim23-1 growth, BacTiter-Glo luminescence, 24 h | inhibition, % at 20 µM | actives 1.3% (n = 330,000);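 active = growth inhibition of the mutant yeast at or above 50%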;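 also: temperature-sensitive mutant grown at 25 °C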
tim10-1 inh – growth inhibitors of tim10-1 mutant yeast; actives 2.2% (n = 330,000); inhibition, % at 20 µM; S. cerevisiae tim10-1 ts strain growth, BacTiter-Glo, 24 h;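 active = inhibition of at least 40%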;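 also: mutant grown at 25 °C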
SKKanGAS inh – blocks kanamycin growth of S. pyogenes SKKanGAS strain; BacTiter-Glo, 6 h; inhibition, % at 7.5 µM; actives 1.3% (n = 300,000);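 active = mean replicate score, as percent of positive control median, at least 50; inconclusive = mean below 50 but one replicate at or above 50; inactive = mean and every replicate below 50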;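 also: strain carries kanamycin resistance gene driven by streptokinase promoter and grows in 40 µg/ml kanamycin; loss of luminescence reflects streptokinase promoter inhibition or plain growth inhibition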
tim23-1 conf – confirmation of tim23-1 mutant yeast growth inhibitors. shares compounds with tim23-1 inh. S. cerevisiae tim23-1 growth, BacTiter-Glo luminescence, 24 h. inhibition, % at 20 µM. actives 83% (n = 4,400). AID 463218;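 active = inhibition above about 39% in either of two replicate wells at 20 µM, limit read from the data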;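 also: temperature-sensitive tim23-1 mutant grown at 25 °C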
Of the large screens only hits and unclear results are named; the others gave an inactive call (follow-up assays come after a bar, where shown). Rows were chosen to be rich in hits. Some 4.6% of all compounds tested hit in one or more screens of this group.

COc1ccc(C(=O)NNC(=S)NC(=O)c2cccnc2)cc1	none
Cc1ccc(NC(=O)c2ccc3c(c2)OCCO3)cc1C	tim23-1 inh 64 | tim23-1 conf 63
O=C1OC[C@H]2CCCN2C(=O)[C@@H](CC(=O)N(CCO)Cc2ccccc2)C/C=C\CC[C@H]1Cc1ccc(F)cc1	none (no result: SKKanGAS inh)
O=C(NC(=S)Nc1ccc2c(c1)OCCO2)c1ccccc1	tim23-1 inh 54 | tim23-1 conf 44
O=C(Nc1ccc(NC(=S)NC(=O)c2ccccc2F)cc1)c1cccs1	tim23-1 inh 51 | tim23-1 conf 50
O=C(CCN1CCCCO1)N1CCCC(Nc2cccc(F)c2)C1 (centres undefined)	none
Cc1ccccc1CS(=O)(=O)c1cn(CC(=O)N2CCOCC2)c2ccccc12	none
COc1cc(Cl)c(C)cc1NC(=O)CN(C)C1CCS(=O)(=O)C1 (centres undefined)	none (no result: SKKanGAS inh)
COC(=O)n1c(=S)oc2cc(Cl)ccc21	tim23-1 inh 78 | tim23-1 conf 79
O=C(CN1C(=O)C(=O)N(CCC2=CCCCC2)C1=O)c1c[nH]c2ccccc12	tim23-1 inh 60.0 (no result: SKKanGAS inh) | tim23-1 conf 38.8
Nc1ccc(Oc2ccc3nc(-c4ccccc4)c(-c4ccccc4)nc3c2)cc1	none
Cc1cccc2sc(NC(=O)C3CC3)nc12	none
Oc1ccc(Cl)cc1C1=NNC(c2cc(Br)cc3c2OCOC3)C1 (centres undefined)	tim23-1 inh 56.0 | tim23-1 conf 56.0
CCN(c1ccc(C)cc1C)S(=O)(=O)c1nnc(NC(=O)C(C)(C)C)s1	none
O=C(CSc1nnnn1C1CCCC1)c1ccc2c(c1)OCCO2	tim23-1 inh 53 | tim23-1 conf 46
Cn1c2ccccc2c(=O)c2c(=O)n(C3CCCCC3)c(-c3ccco3)nc21	tim23-1 inh 51 | tim23-1 conf 49
CCCCOC(=O)c1ccc(O)cc1	none
Cc1cc(C)c(S(=O)(=O)Nc2ccc(N(C)C)cc2)c(C)c1-n1cnnn1	none
CN1C(=O)/C(=C\c2ccco2)N=C1c1ccc(Cl)cc1Cl	tim23-1 inh 71 | tim23-1 conf 44
C/C(=C\c1ccc2c(c1)OCO2)C1Nc2cccc3cccc(c23)N1	tim23-1 inh 52 (no result: SKKanGAS inh) | tim23-1 conf 47
Cc1ccc(C(=O)NC(=S)NCc2ccccc2)cc1	tim23-1 inh 52 | tim23-1 conf 42
CCOc1ccc(NC(=S)N/N=C(\C)Cc2ccc(OC)cc2)cc1	none
CCN=C1S/C(=C\c2cn(C(C)=O)nc2-c2ccccc2)C(=O)N1CC	tim23-1 inh 52.8 | tim23-1 conf 48.0
CS/C(=N\S(=O)(=O)c1ccc(Cl)cc1)c1ccccc1	tim23-1 inh 56.7 | tim23-1 conf inactive
C/C(=C\c1ccccc1)C1Nc2cccc3cccc(c23)N1	none (no result: SKKanGAS inh)
O=C1NC(c2cccc(Br)c2)=N/C1=C\c1ccco1	tim23-1 inh 56.0 | tim23-1 conf inactive
O=[N+]([O-])c1ccc(CSc2ccc(S(=O)(=O)N3CCCCCC3)cn2)cc1	none (no result: SKKanGAS inh)
O=C(CCNc1ccccc1)c1cccc([N+](=O)[O-])c1	none
CC(C)Cn1c(-c2ccco2)nc2c(c(=O)c3ccccc3n2C)c1=O	tim23-1 inh 50 | tim23-1 conf inactive
O=C(O)c1cccc(Cn2c(Cl)c(/C=N/NC(=O)c3ccco3)sc2=O)c1	none
COC(=O)/C=C/c1cccc([C@H]2[C@@H]3C=CC[C@@H](C)[C@@H]3C(=O)N2Cc2ccccc2)c1	tim23-1 inh 51 (no result: NLRP3 yeast inh, SKKanGAS inh) | tim23-1 conf inactive
Oc1ccc(Cl)cc1C1=NNC(c2ccc(Cl)cc2)C1 (centres undefined)	tim23-1 inh 50.4, SKKanGAS inh 96.2 | tim23-1 conf 50.4
O=C(CCC(=O)c1cccs1)OCC(=O)c1ccccc1F	none (no result: SKKanGAS inh)
CC[n+]1c(/C=C2\C=C(C)CC(C)C2)sc2ccccc21 (centres undefined)	none
O=C(Nc1cccc(-c2nc3cccnc3s2)c1)c1ccco1	none
CC1CC(C)CN(C(=O)COC(=O)c2ccc3ccccc3n2)C1 (centres undefined)	none (no result: SKKanGAS inh)
c1ccc(-n2nc3c(ccc4cnnc43)[nH]2)cc1	tim23-1 inh 53.4 | tim23-1 conf 50.3
CCN(CC)c1ccc(/C=N/NC(=O)OC)c(O)c1	tim23-1 inh 59 | tim23-1 conf inactive
c1ccc(N2CCCCC2)c(Nc2nc3ccccc3n3cnnc23)c1	none
CC(=O)/C(=N\Nc1ccccc1Cl)Sc1nnc(-c2ccccc2)n1-c1ccccc1	none
O=C1OC(/C=C/c2ccc(Cl)cc2)=NC/1=C/c1ccco1	tim23-1 inh 60 | tim23-1 conf 42
CCN1CCN(C(=O)c2ccc3nc(-c4ccccc4)c(-c4ccccc4)nc3c2)CC1	none
C[C@@H]1CC=C[C@@H]2[C@H]1C(=O)N(Cc1ccccc1)[C@H]2c1cccc(C#Cc2ccccc2)c1	none (no result: NLRP3 yeast inh, SKKanGAS inh)
Cc1ccccc1N1CC(C(=O)Nc2ccncc2)CC1=O (centres undefined)	none
CCCCCOc1ccc(C(=O)NCC2(c3ccccc3)CCOCC2)cc1	tim23-1 inh 50.7 | tim23-1 conf 46.0
COCC1CCN(C(=O)c2cc(COc3ccc(C)c(C)c3)on2)C1 (centres undefined)	none
O=C(Nc1nc(-c2cc(Cl)sc2Cl)cs1)c1ccc(Br)s1	none
Cc1occc1C(=O)N/N=C/C(Br)=C/c1ccccc1	tim23-1 inh 55 | tim23-1 conf 75
N#C/C(=C\c1c[nH]c2ccccc12)C(=O)NC1CCCC1	tim23-1 inh 58.8 | tim23-1 conf 44.2
Nc1cc([N+](=O)[O-])cc2oc(-c3ccccc3)cc12	tim23-1 inh 54.2 | tim23-1 conf 45.0
COc1ccc(CCNC(=S)Nc2cccc(C)c2C)cc1	tim23-1 inh 50 | tim23-1 conf inactive
COc1ccc(/C=C2\CCC(C3CCCC3)C2=O)cc1Cn1cccn1 (centres undefined)	none
Fc1ccc(Nc2nc(NCc3ccco3)c3ccccc3n2)cc1	tim23-1 inh 98 | tim23-1 conf inactive
C[C@@H]1CC=C[C@@H]2[C@H]1C(=O)N(Cc1ccccc1)[C@H]2c1ccccc1Br	tim23-1 inh 52 (no result: NLRP3 yeast inh, SKKanGAS inh) | tim23-1 conf inactive
O=C(Nc1ccc2c(c1)OCCO2)c1ccccc1F	tim23-1 inh 66 | tim23-1 conf 40
CC1=NN(c2ccccc2)C(=O)/C1=C/c1cccc(C)c1	none
CCN(CC)c1ccc(NC(=O)c2ccccc2Br)cc1S(=O)(=O)Nc1ccccc1OC	tim23-1 inh 50.4 | tim23-1 conf 86.4
CCOc1ccc(S(=O)(=O)N(CC)CC(=O)NCc2cccnc2)cc1	none
COc1ccc(C(=O)NCC2(c3ccc(OC)c(OC)c3)CCCC2)c(OC)c1	none

Screening results: PubChem BioAssay, several laboratories
